In PubChem BioAssay (Tox21):
Results filed as inconclusive are left out. Values without a mark were called inactive. Calls of active or inactive are those of the source. Calls come from the whole dose curve; as a rule, active = well fitted activation curve with a large enough effect in the signal ratio in the repeat runs (not every such curve was filed as active); inconclusive = weak or mixed curves, or effect the other way; inactive = no such curve, though single readings can be large or run the other way; the % refers to the signal ratio.

target: Glucocorticoid receptor (Homo sapiens) (UniProt P04150); assay: qHTS assay to identify small molecule agonists of the glucocorticoid receptor (GR) signaling pathway (AID 720691); details: GR-bla HeLa, beta-lactamase reporter ratio, 18 h; series mostly up to 62.4 µM; activation: at the top concentration
From the text: U.S. Tox21 Program National Center for Advancing Translational Sciences [NCATS] NIH Chemical Genomics Center [NCGC] U.S. Environmental Protection Agency [EPA] National Institutes of Environmental Health Sciences [NIEHS] National Toxicology Program [NTP] U.S. Food and Drug Administration [FDA] Tox21 Assay Overview: The Glucocorticoid receptor (GR) is one of the members of the nuclear receptor family of ligand-dependent transcription factors. GR plays a critical role in carbohydrate, protein and lipid metabolisms and programmed cell death. CellSensor GR-bla HeLa cell line (Invitrogen) contains a beta-lactamase reporter gene under the control of the glucocorticoid response element stably integrated into HeLa cells, a cervical cancer cell line that expresses glucocorticoid receptor. The activation of the reporter gene under culture conditions can be detected by fluorescence intensity. This cell line has been used to screen the Tox21 10K compound library and to identify the compounds that activate the GR signaling.
Tox21 Assay Protocol Summary: The GR-bla HeLa cells were dispensed at 1500 cells/6 ul/well in 1536-well black wall/clear bottom plates using a Multidrop Combi (ThermoFisher Scientific, Waltham, MA) dispenser. After the assay plates were incubated at a 37 C/5% CO2 incubator for 4 hours, 23 nL of compounds dissolved in DMSO, positive controls or DMSO only was transferred to the assay plate by a pintool station (Kalypsys, San Diego, CA). The plates were incubated at 37 C for 18 hours. After 1 uL of LiveBLAzerTM B/G FRET substrate was added using a Flying Reagent Dispenser (Aurora Discovery, San Diego, CA), the plates were incubated at room temperature for 2 hours, and fluorescence intensity was measured by an Envision plate reader (PerkinElmer, Shelton, CT).
% is set by controls: 0 for no effect and ±100 for the full control effect.

Chain of Glucocorticoid receptor (Homo sapiens) (P04150 whole entry, looked up): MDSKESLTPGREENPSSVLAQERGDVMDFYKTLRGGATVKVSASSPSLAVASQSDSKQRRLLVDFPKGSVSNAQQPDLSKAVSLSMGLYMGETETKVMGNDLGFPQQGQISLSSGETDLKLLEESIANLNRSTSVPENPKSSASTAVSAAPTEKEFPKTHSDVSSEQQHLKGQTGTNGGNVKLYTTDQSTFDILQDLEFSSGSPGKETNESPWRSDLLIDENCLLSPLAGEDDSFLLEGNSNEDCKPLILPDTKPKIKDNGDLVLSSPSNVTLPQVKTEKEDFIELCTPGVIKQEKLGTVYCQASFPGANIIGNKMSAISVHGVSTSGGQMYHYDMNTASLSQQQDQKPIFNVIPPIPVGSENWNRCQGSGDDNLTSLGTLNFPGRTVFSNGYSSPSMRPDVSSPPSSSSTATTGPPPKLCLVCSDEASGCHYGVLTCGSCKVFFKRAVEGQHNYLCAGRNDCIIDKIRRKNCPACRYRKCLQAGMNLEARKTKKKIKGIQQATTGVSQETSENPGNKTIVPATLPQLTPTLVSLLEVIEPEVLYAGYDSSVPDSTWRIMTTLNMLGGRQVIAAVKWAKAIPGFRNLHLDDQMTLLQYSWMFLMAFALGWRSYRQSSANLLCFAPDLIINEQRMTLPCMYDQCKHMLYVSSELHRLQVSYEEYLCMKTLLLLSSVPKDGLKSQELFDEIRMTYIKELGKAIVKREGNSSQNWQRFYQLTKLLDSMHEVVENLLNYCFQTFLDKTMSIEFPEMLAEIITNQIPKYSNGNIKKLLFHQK

| SMILES | activation | Potency |
| --- | --- | --- |
| CC(C(=O)O)c1ccc2c(c1)Cc1cccnc1O2 (stereo not given) | -0.953% | – |
| Nc1nc(Cl)nc2c1ncn2[C@H]1C[C@H](O)[C@@H](CO)O1 | – | inactive |
| C=CCCC | -0.276% [at 79.2 µM] | – |
| C[C@@H](O)[C@H]1C(=O)N2C(C(=O)O)=C(S[C@@H]3CN[C@H](CNS(N)(=O)=O)C3)[C@H](C)[C@H]12 | 1.09% | – |
| Nc1cccc2c(=O)[nH][nH]c(=O)c12 | -0.272% [at 79.2 µM] | – |
| CCCCCCCCCCCCCCCCN | -0.134% | – |
| CC(Cc1ccccc1)(NC(=O)CN)c1ccccc1 (stereo not given) | -0.706% | – |
| OCCCO | -0.97% [at 79.2 µM] | – |
| CCCC1CCOC(C)S1 (stereo not given) | 1.62% | – |
| O=c1c2ccccc2oc2ccccc12 | -3.86% | – |
| CC(C)Oc1ccccc1O | 0.318% | – |
| CCCCCCCCCCCCSC#N | -4.77% | – |
| CCOC(C)OCC | – | inactive |
| O=C(OCCCCCOC(=O)c1ccccc1)c1ccccc1 | -3.91% | – |
| O=C(O)c1ccccc1-n1cc(C(=O)O)c(=O)c2cc(Nc3c(F)cc(F)cc3Cl)c(Cl)cc21 | -0.137% | – |
| CC1=CC(=C(c2ccc(N)cc2)c2ccc(N)cc2)C=CC1=N | -0.66% [at 6.9 µM] | – |
| C1=COCCC1 | 0.721% | – |
| CC1(C)CC(=O)CC(C)(C)N1 | 0.423% | – |
| CCCCC(CC)COCCC#N (stereo not given) | 0.262% | – |
| CC(C)C/C=C(\C=O)c1ccccc1 | -6.1% | – |

| SMILES | activation | Potency |
| --- | --- | --- |
| CC(C)(C)c1ccc(CCC=O)cc1 | 2.37% | – |
| C/C(=C\C(C)CC(C)CC(C)C)C1CC(=O)OC1=O (stereo not given) | -4.49% | – |
| O=C(O)c1ccc(O)c(O)c1 | 0.5% | – |
| CCCCCC1CCC(=O)O1 (stereo not given) | -0.0698% | – |
| Cc1c(N=C=O)cccc1N=C=O | -0.223% [at 79.2 µM] | – |
| O=C(O)COCC(=O)O | -1.41% [at 79.2 µM] | – |
| CC(C)C[C@H](NC(=O)[C@H](Cc1ccccc1)NC(=O)c1cnccn1)B(O)O | -11.8% | – |
| COC(=O)c1cc(Cl)ccc1[N+](=O)[O-] | 0.631% | – |
| CCOC(OCC)OCC | -1.04% | – |
| Cc1cccc(C)c1NC(=O)CN1CCCC1 | 0.103% | – |
| CC1(C)C(=O)NC(=O)N1CO | -2.25% | – |
| C1CCN(CN2CCCCC2)CC1 | 2.65% | – |
| SCCOCCOCCS | 3.73% | – |
| COc1cccc([C@H](O)C2CCN(CCc3ccc(F)cc3)CC2)c1OC | 0.653% | – |
| CCCCCCCCCCCCCCCCC(=O)O | -5.49% | – |
| Nc1ccc(F)cc1F | 0.194% [at 79.2 µM] | – |
| Clc1cccc(C(c2ccc3nc[nH]c3c2)n2ccnc2)c1 (stereo not given) | -1.57% | – |
| [O-][n+]1ccc(Cl)cc1 | 1.12% [at 79.2 µM] | – |
| O=C(Cl)c1cc(Cl)cc(Cl)c1 | -3.61% [at 79.2 µM] | – |
| C[C@H](CN1CCCC1)C(=O)c1ccc(C(F)(F)F)cc1 | -2.81% | – |
